# According to PMC11006913:
# Positions count from the first letter of the chain named.
# Legend:
# Experiment in all cases: PBM; 200 nM protein, PBS
# Details in all cases: dsDNA, one strand shown
# HOXB9 [1] = biological target: HOXB9 (Homo sapiens, UniProt P17482 171-250, T197M)
# SIX6 [2] = biological target: T1, SIX6 (Homo sapiens, UniProt O95475 114-200, L167I)
# T1 sequence: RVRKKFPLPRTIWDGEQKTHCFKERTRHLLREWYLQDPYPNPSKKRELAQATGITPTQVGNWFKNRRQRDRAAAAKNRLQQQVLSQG
# SIX6 [3] = biological target: T2, SIX6 (Homo sapiens, UniProt O95475 114-200, L143V)
# T2 sequence: T1 sequence with L30V, I54L
# SIX6 [4] = biological target: T3, SIX6 (Homo sapiens, UniProt O95475 114-200, H141N)
# T3 sequence: T1 sequence with H28N, I54L
# SIX6 [5] = biological target: T4, SIX6 (Homo sapiens, UniProt O95475 114-200, T165P)
# T4 sequence: T1 sequence with T52P, I54L
# SIX6 [6] = biological target: T5, SIX6 (Homo sapiens, UniProt O95475 114-200, L167M)
# T5 sequence: T1 sequence with I54M
# SIX6 [7] = biological target: T6, SIX6 (Homo sapiens, UniProt O95475 114-200, L143M)
# T6 sequence: T1 sequence with L30M, I54L
# SIX6 [8] = biological target: T7, SIX6 (Homo sapiens, UniProt O95475 114-200, L143I)
# T7 sequence: T1 sequence with L30I, I54L
# SIX6 [9] = biological target: T8, SIX6 (Homo sapiens, UniProt O95475 114-200, T165G)
# T8 sequence: T1 sequence with T52G, I54L
# HOXB9 [10] = biological target: HOXB9 (Homo sapiens, UniProt P17482 171-250)
# SIX6 [11] = biological target: T9, SIX6 (Homo sapiens, UniProt O95475 114-200, T139Q)
# T9 sequence: T1 sequence with T26Q, I54L
# SIX6 [12] = biological target: T10, SIX6 (Homo sapiens, UniProt O95475 114-200, T165A)
# T10 sequence: T1 sequence with T52A, I54L
# SIX6 [13] = biological target: T11, SIX6 (Homo sapiens, UniProt O95475 114-200, L167V)
# T11 sequence: T1 sequence with I54V
# SIX6 [14] = biological target: T12, SIX6 (Homo sapiens, UniProt O95475 114-200)
# T12 sequence: T1 sequence with I54L
# SIX6 [15] = biological target: T13, SIX6 (Homo sapiens, UniProt O95475 114-200, T165I)
# T13 sequence: T1 sequence with T52I, I54L
# HOXB9 [16] = biological target: HOXB9 (Homo sapiens, UniProt P17482 171-250, R186Q)
# HOXA4 [17] = biological target: HOXA4 (Homo sapiens, UniProt Q00056 201-287, W262R)
# HOXC9 [18] = biological target: HOXC9 (Homo sapiens, UniProt P31274 178-260, K195R)
# HOXB6 [19] = biological target: HOXB6 (Homo sapiens, UniProt P17509 132-218, K202E)
# HOXA4 [20] = biological target: HOXA4 (Homo sapiens, UniProt Q00056 201-287, R217L)
# HOXC9 [21] = biological target: HOXC9 (Homo sapiens, UniProt P31274 178-260)
# HOXC9 [22] = biological target: HOXC9 (Homo sapiens, UniProt P31274 178-260, R193K)
# HOXA4 [23] = biological target: HOXA4 (Homo sapiens, UniProt Q00056 201-287)
# HOXC9 [24] = biological target: HOXC9 (Homo sapiens, UniProt P31274 178-260, R222W)
# HOXA4 [25] = biological target: HOXA4 (Homo sapiens, UniProt Q00056 201-287, W262F)
# HOXB6 [26] = biological target: HOXB6 (Homo sapiens, UniProt P17509 132-218)
# HOXC10 [27] = biological target: HOXC10 (Homo sapiens, UniProt Q9NYD6 254-340)
# VENTX = biological target: T14, VENTX (Homo sapiens, UniProt O95231 78-163, Y115F)
# T14 sequence: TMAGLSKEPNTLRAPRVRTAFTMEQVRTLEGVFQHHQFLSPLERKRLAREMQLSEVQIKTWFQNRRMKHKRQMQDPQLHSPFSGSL
# HOXA2 [28] = biological target: HOXA2 (Homo sapiens, UniProt O43364 129-215, R185T)
# PITX2 = PITX2 (Homo sapiens, UniProt Q99697 72-157)
# HOXA2 [29] = biological target: HOXA2 (Homo sapiens, UniProt O43364 129-215, R185K)
# HOXC10 [30] = biological target: HOXC10 (Homo sapiens, UniProt Q9NYD6 254-340, K271E)
# HOXA2 [31] = biological target: HOXA2 (Homo sapiens, UniProt O43364 129-215, Y150S)
# HOXA2 [32] = biological target: HOXA2 (Homo sapiens, UniProt O43364 129-215)
# HOXA7 [33] = biological target: HOXA7 (Homo sapiens, UniProt P31268 116-202)
# MSX2 [34] = biological target: MSX2 (Homo sapiens, UniProt P35548 130-214, R199I)
# HOXD13 = HOXD13 (Homo sapiens, UniProt P35453 263-343, T313R)
# MSX2 [35] = biological target: MSX2 (Homo sapiens, UniProt P35548 130-214)
# MSX2 [36] = biological target: MSX2 (Homo sapiens, UniProt P35548 130-214, F161Y)
# HOXA7 [37] = biological target: HOXA7 (Homo sapiens, UniProt P31268 116-202, W177C)
# ALX4 = ALX4 (Homo sapiens, UniProt Q9H161 200-286)
# ALX3 = ALX3 (Homo sapiens, UniProt O95076 139-225, N203Q)
# ALX3, sequence (O95076 139-225 N203Q): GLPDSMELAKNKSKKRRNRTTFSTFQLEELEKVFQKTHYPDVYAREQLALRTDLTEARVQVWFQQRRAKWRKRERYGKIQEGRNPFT
# HOXC9 (Homo sapiens, UniProt P31274 178-260, R222W), sequence (P31274 178-260 R222W): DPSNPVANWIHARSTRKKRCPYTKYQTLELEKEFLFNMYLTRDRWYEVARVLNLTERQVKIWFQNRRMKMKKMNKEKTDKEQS
# HOXC9 (Homo sapiens, UniProt P31274 178-260), sequence (P31274 178-260): as the sequence (P31274 178-260 R222W) above, with W45R counted along it
# HOXA2 (Homo sapiens, UniProt O43364 129-215, R185T), sequence (O43364 129-215 R185T): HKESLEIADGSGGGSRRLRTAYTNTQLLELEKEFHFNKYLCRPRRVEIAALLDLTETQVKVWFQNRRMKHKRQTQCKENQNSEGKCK
# HOXA2 (Homo sapiens, UniProt O43364 129-215, Y150S), sequence (O43364 129-215 Y150S): as the sequence (O43364 129-215 R185T) above, with Y22S, T57R counted along it
# HOXB6 (Homo sapiens, UniProt P17509 132-218, K202E), sequence (P17509 132-218 K202E): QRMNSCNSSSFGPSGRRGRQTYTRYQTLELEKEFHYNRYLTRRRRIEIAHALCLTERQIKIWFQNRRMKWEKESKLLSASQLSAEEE
# HOXB9 (Homo sapiens, UniProt P17482 171-250, T197M), sequence (P17482 171-250 T197M): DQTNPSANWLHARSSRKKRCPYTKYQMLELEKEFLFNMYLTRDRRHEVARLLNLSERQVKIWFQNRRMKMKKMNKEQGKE
# HOXA2 (Homo sapiens, UniProt O43364 129-215), sequence (O43364 129-215): as the sequence (O43364 129-215 R185T) above, with T57R counted along it
# HOXC9 (Homo sapiens, UniProt P31274 178-260, R193K), sequence (P31274 178-260 R193K): as the sequence (P31274 178-260 R222W) above, with R16K, W45R counted along it
# HOXC9 (Homo sapiens, UniProt P31274 178-260, K195R), sequence (P31274 178-260 K195R): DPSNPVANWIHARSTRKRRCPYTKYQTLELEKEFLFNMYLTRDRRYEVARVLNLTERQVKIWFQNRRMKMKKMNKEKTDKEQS
# HOXB9 (Homo sapiens, UniProt P17482 171-250), sequence (P17482 171-250): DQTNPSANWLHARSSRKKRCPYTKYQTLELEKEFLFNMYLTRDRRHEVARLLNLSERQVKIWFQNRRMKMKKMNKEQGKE
# HOXB9 (Homo sapiens, UniProt P17482 171-250, R186Q), sequence (P17482 171-250 R186Q): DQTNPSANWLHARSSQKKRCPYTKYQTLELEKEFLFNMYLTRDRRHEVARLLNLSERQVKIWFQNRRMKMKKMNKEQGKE
# HOXC10 (Homo sapiens, UniProt Q9NYD6 254-340, K271E), sequence (Q9NYD6 254-340 K271E): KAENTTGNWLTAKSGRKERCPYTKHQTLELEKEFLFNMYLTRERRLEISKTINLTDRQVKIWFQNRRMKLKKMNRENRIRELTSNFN
# HOXA4 (Homo sapiens, UniProt Q00056 201-287, W262R), sequence (Q00056 201-287 W262R): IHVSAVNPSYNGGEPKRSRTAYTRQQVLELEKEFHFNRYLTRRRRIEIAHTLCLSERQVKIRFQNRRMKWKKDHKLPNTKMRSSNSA
# HOXC10 (Homo sapiens, UniProt Q9NYD6 254-340), sequence (Q9NYD6 254-340): as the sequence (Q9NYD6 254-340 K271E) above, with E18K counted along it
# HOXA4 (Homo sapiens, UniProt Q00056 201-287, W262F), sequence (Q00056 201-287 W262F): as the sequence (Q00056 201-287 W262R) above, with R62F counted along it
# HOXA4 (Homo sapiens, UniProt Q00056 201-287), sequence (Q00056 201-287): as the sequence (Q00056 201-287 W262R) above, with R62W counted along it
# HOXB6 (Homo sapiens, UniProt P17509 132-218), sequence (P17509 132-218): as the sequence (P17509 132-218 K202E) above, with E71K counted along it
# HOXA4 (Homo sapiens, UniProt Q00056 201-287, R217L), sequence (Q00056 201-287 R217L): as the sequence (Q00056 201-287 W262R) above, with R17L, R62W counted along it
# HOXA7 (Homo sapiens, UniProt P31268 116-202, W177C), sequence (P31268 116-202 W177C): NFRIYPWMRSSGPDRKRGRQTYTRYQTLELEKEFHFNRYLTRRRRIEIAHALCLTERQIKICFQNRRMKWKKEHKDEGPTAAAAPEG
# HOXD13, sequence (P35453 263-343 T313R): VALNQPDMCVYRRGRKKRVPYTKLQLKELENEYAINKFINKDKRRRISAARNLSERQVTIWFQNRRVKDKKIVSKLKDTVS
# MSX2 (Homo sapiens, UniProt P35548 130-214), sequence (P35548 130-214): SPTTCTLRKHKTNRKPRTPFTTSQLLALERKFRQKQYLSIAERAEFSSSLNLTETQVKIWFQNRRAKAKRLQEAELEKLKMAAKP
# MSX2 (Homo sapiens, UniProt P35548 130-214, F161Y), sequence (P35548 130-214 F161Y): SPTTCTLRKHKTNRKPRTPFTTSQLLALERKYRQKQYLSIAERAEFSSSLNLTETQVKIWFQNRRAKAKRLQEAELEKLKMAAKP
# MSX2 (Homo sapiens, UniProt P35548 130-214, R199I), sequence (P35548 130-214 R199I): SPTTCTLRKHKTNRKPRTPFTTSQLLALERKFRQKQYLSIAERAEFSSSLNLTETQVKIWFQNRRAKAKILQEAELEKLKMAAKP
# HOXA7 (Homo sapiens, UniProt P31268 116-202), sequence (P31268 116-202): as the sequence (P31268 116-202 W177C) above, with C62W counted along it
# HOXA2 (Homo sapiens, UniProt O43364 129-215, R185K), sequence (O43364 129-215 R185K): as the sequence (O43364 129-215 R185T) above, with T57K counted along it
# ALX4, sequence (Q9H161 200-286): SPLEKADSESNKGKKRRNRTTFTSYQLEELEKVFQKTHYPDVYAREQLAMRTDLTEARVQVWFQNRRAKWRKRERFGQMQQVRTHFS
sequence,measurement,setting,value
CAGCTGCG,binding signal,HOXB9 [1],"8.53 upbm affinity estimate (log intensity, higher = more binding, comparable within an allelic series)"
same,binding signal,SIX6 [2],"9.16 upbm affinity estimate (log intensity, higher = more binding, comparable within an allelic series)"
same,binding signal,SIX6 [3],"9.03 upbm affinity estimate (log intensity, higher = more binding, comparable within an allelic series)"
same,binding signal,SIX6 [4],"9.09 upbm affinity estimate (log intensity, higher = more binding, comparable within an allelic series)"
same,binding signal,SIX6 [5],"9 upbm affinity estimate (log intensity, higher = more binding, comparable within an allelic series)"
same,binding signal,SIX6 [6],"9.04 upbm affinity estimate (log intensity, higher = more binding, comparable within an allelic series)"
same,binding signal,SIX6 [7],"9.22 upbm affinity estimate (log intensity, higher = more binding, comparable within an allelic series)"
same,binding signal,SIX6 [8],"9.01 upbm affinity estimate (log intensity, higher = more binding, comparable within an allelic series)"
same,binding signal,SIX6 [9],"9.19 upbm affinity estimate (log intensity, higher = more binding, comparable within an allelic series)"
same,binding signal,HOXB9 [10],"8.16 upbm affinity estimate (log intensity, higher = more binding, comparable within an allelic series)"
same,binding signal,SIX6 [11],"9.25 upbm affinity estimate (log intensity, higher = more binding, comparable within an allelic series)"
same,binding signal,SIX6 [12],"9.08 upbm affinity estimate (log intensity, higher = more binding, comparable within an allelic series)"
same,binding signal,SIX6 [13],"9.05 upbm affinity estimate (log intensity, higher = more binding, comparable within an allelic series)"
same,binding signal,SIX6 [14],"9.08 upbm affinity estimate (log intensity, higher = more binding, comparable within an allelic series)"
same,binding signal,SIX6 [15],"9.09 upbm affinity estimate (log intensity, higher = more binding, comparable within an allelic series)"
same,binding signal,HOXB9 [16],"8.31 upbm affinity estimate (log intensity, higher = more binding, comparable within an allelic series)"
GGGATCCC,binding signal,HOXB9 [1],"8.56 upbm affinity estimate (log intensity, higher = more binding, comparable within an allelic series)"
same,binding signal,HOXA4 [17],"9.85 upbm affinity estimate (log intensity, higher = more binding, comparable within an allelic series)"
same,binding signal,HOXC9 [18],"9.54 upbm affinity estimate (log intensity, higher = more binding, comparable within an allelic series)"
same,binding signal,HOXB6 [19],"9.02 upbm affinity estimate (log intensity, higher = more binding, comparable within an allelic series)"
same,binding signal,HOXA4 [20],"9.68 upbm affinity estimate (log intensity, higher = more binding, comparable within an allelic series)"
same,binding signal,HOXB9 [10],"8.21 upbm affinity estimate (log intensity, higher = more binding, comparable within an allelic series)"
same,binding signal,HOXC9 [21],"9.51 upbm affinity estimate (log intensity, higher = more binding, comparable within an allelic series)"
same,binding signal,HOXC9 [22],"9.56 upbm affinity estimate (log intensity, higher = more binding, comparable within an allelic series)"
same,binding signal,HOXA4 [23],"9.71 upbm affinity estimate (log intensity, higher = more binding, comparable within an allelic series)"
same,binding signal,HOXB9 [16],"8.25 upbm affinity estimate (log intensity, higher = more binding, comparable within an allelic series)"
same,binding signal,HOXC9 [24],"9.68 upbm affinity estimate (log intensity, higher = more binding, comparable within an allelic series)"
same,binding signal,HOXA4 [25],"9.89 upbm affinity estimate (log intensity, higher = more binding, comparable within an allelic series)"
same,binding signal,HOXB6 [26],"9.02 upbm affinity estimate (log intensity, higher = more binding, comparable within an allelic series)"
ATTAACGA,binding signal,HOXB9 [1],"10 upbm affinity estimate (log intensity, higher = more binding, comparable within an allelic series)"
same,binding signal,HOXA4 [17],"10.6 upbm affinity estimate (log intensity, higher = more binding, comparable within an allelic series)"
same,binding signal,HOXC9 [18],"12.6 upbm affinity estimate (log intensity, higher = more binding, comparable within an allelic series)"
same,binding signal,HOXC10 [27],"12.2 upbm affinity estimate (log intensity, higher = more binding, comparable within an allelic series)"
same,binding signal,VENTX,"11.5 upbm affinity estimate (log intensity, higher = more binding, comparable within an allelic series)"
same,binding signal,HOXA2 [28],"12.4 upbm affinity estimate (log intensity, higher = more binding, comparable within an allelic series)"
same,binding signal,HOXA4 [20],"12 upbm affinity estimate (log intensity, higher = more binding, comparable within an allelic series)"
same,binding signal,HOXC9 [21],"12.5 upbm affinity estimate (log intensity, higher = more binding, comparable within an allelic series)"
same,binding signal,PITX2,"10.7 upbm affinity estimate (log intensity, higher = more binding, comparable within an allelic series)"
same,binding signal,HOXC9 [22],"12.5 upbm affinity estimate (log intensity, higher = more binding, comparable within an allelic series)"
same,binding signal,HOXA2 [29],"13.3 upbm affinity estimate (log intensity, higher = more binding, comparable within an allelic series)"
same,binding signal,HOXA4 [23],"13.6 upbm affinity estimate (log intensity, higher = more binding, comparable within an allelic series)"
same,binding signal,HOXC10 [30],"12.1 upbm affinity estimate (log intensity, higher = more binding, comparable within an allelic series)"
same,binding signal,HOXC9 [24],"10.9 upbm affinity estimate (log intensity, higher = more binding, comparable within an allelic series)"
same,binding signal,HOXA2 [31],"10.9 upbm affinity estimate (log intensity, higher = more binding, comparable within an allelic series)"
same,binding signal,HOXA4 [25],"11.4 upbm affinity estimate (log intensity, higher = more binding, comparable within an allelic series)"
same,binding signal,HOXA2 [32],"12 upbm affinity estimate (log intensity, higher = more binding, comparable within an allelic series)"
ATTTAATG,binding signal,HOXB9 [1],"10.2 upbm affinity estimate (log intensity, higher = more binding, comparable within an allelic series)"
same,binding signal,HOXC9 [18],"13.1 upbm affinity estimate (log intensity, higher = more binding, comparable within an allelic series)"
same,binding signal,HOXA7 [33],"11.3 upbm affinity estimate (log intensity, higher = more binding, comparable within an allelic series)"
same,binding signal,HOXC10 [27],"12.4 upbm affinity estimate (log intensity, higher = more binding, comparable within an allelic series)"
same,binding signal,HOXB6 [19],"10.1 upbm affinity estimate (log intensity, higher = more binding, comparable within an allelic series)"
same,binding signal,HOXB9 [10],"12.3 upbm affinity estimate (log intensity, higher = more binding, comparable within an allelic series)"
same,binding signal,HOXC9 [21],"13 upbm affinity estimate (log intensity, higher = more binding, comparable within an allelic series)"
same,binding signal,MSX2 [34],"11.4 upbm affinity estimate (log intensity, higher = more binding, comparable within an allelic series)"
same,binding signal,HOXD13,"10.7 upbm affinity estimate (log intensity, higher = more binding, comparable within an allelic series)"
same,binding signal,HOXC9 [22],"13 upbm affinity estimate (log intensity, higher = more binding, comparable within an allelic series)"
same,binding signal,HOXC10 [30],"12.2 upbm affinity estimate (log intensity, higher = more binding, comparable within an allelic series)"
same,binding signal,MSX2 [35],"12.2 upbm affinity estimate (log intensity, higher = more binding, comparable within an allelic series)"
same,binding signal,HOXB9 [16],"12.1 upbm affinity estimate (log intensity, higher = more binding, comparable within an allelic series)"
same,binding signal,HOXC9 [24],"11.2 upbm affinity estimate (log intensity, higher = more binding, comparable within an allelic series)"
same,binding signal,MSX2 [36],"12 upbm affinity estimate (log intensity, higher = more binding, comparable within an allelic series)"
same,binding signal,HOXA7 [37],"8.91 upbm affinity estimate (log intensity, higher = more binding, comparable within an allelic series)"
same,binding signal,HOXB6 [26],"11.9 upbm affinity estimate (log intensity, higher = more binding, comparable within an allelic series)"
CCTTGCAG,binding signal,ALX4,"7.87 upbm affinity estimate (log intensity, higher = more binding, comparable within an allelic series)"
ATAATAAT,binding signal,HOXB6 [19],"10 upbm affinity estimate (log intensity, higher = more binding, comparable within an allelic series)"
same,binding signal,ALX3,"8.6 upbm affinity estimate (log intensity, higher = more binding, comparable within an allelic series)"
CGCCACCG,binding signal,HOXA2 [28],"7.25 upbm affinity estimate (log intensity, higher = more binding, comparable within an allelic series)"
same,binding signal,HOXA2 [31],"10.7 upbm affinity estimate (log intensity, higher = more binding, comparable within an allelic series)"
same,binding signal,HOXA2 [32],"7.41 upbm affinity estimate (log intensity, higher = more binding, comparable within an allelic series)"
CCTAGGGC,binding signal,HOXA2 [28],"6.96 upbm affinity estimate (log intensity, higher = more binding, comparable within an allelic series)"
same,binding signal,HOXA2 [31],"10.4 upbm affinity estimate (log intensity, higher = more binding, comparable within an allelic series)"
same,binding signal,HOXA2 [32],"6.98 upbm affinity estimate (log intensity, higher = more binding, comparable within an allelic series)"
